# Most compounds without a hit are left out; they make up all but 21% or so of the library.
# Giardia FBPA inh: inhibitors of Giardia lamblia fructose-1,6-bisphosphate aldolase | purified Giardia FBPA | AID 2451 | A8B2U2 | 290,000 tested, 0.71% active | Potency, µM (titrated, usually from 59.6 µM), for inactives: at the highest dose activity, negative = inhibition, hits mostly inhibitors; note: potency is the fitted concentration of half-maximal effect; % is set by controls: 0 for no effect and ±100 for the full control effect; nearly all actives have a fitted effect of over 55% in size
# Target sequence (A8B2U2 whole entry, looked up): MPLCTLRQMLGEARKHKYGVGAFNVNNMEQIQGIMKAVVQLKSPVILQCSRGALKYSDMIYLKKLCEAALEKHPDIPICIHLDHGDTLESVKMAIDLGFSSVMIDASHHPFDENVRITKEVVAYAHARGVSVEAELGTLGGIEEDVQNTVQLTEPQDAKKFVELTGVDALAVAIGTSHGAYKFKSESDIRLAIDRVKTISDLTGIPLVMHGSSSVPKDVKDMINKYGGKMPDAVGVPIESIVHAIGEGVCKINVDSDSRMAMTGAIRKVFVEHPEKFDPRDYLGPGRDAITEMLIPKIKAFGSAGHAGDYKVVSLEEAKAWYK
#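 Giardia FBPA (40 nM reagent) was preincubated 10 min at RT with compound (up to 57.5 uM final), then substrate plus GAPDH/TPI/NAD/arsenate coupling system with diaphorase/resazurin was added; resorufin fluorescence (525/598 nm) was read after 20 min.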
# Cycloheximide cs: counter-screen hit for Shiga toxin inhibitors, cycloheximide; cell reporter, cycloheximide protein synthesis inhibition counterscreen; max response, %; 300,000 tested, 12% active; in the data active = max response mostly above about 13%, no sharp cut-off; inactive = mostly below about 14%; note: read at 38.3 µM for the half of the compounds with a filed dose; 0% is about no effect
# NS1 function inh: blocks influenza NS1 protein function. Potency, µM (series often up to 46.1 µM), for inactives: at the top dose activity, positive = more growth. 270,000 tested, 0.4% active; calls by dose curve; note: potency is the fitted concentration of half-maximal effect; actives are rising curves; nearly all actives have a fitted effect of over 50% in size
#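 Compounds were scored for reversing the slow growth caused by influenza A NS1 in S. cerevisiae, measured by optical density at 600 nm. Assay medium contained 2% galactose at pH 6.0; NS1-free yeast of the same strain were the positive control.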
# Shiga toxin inh: blocks Shiga toxin action in Vero cells; Vero cells, Shiga toxin protein synthesis inhibition reporter; inhibition, % at 38.7 µM; 290,000 tested, 9.2% active; in the data active = inhibition mostly above about 28%, no sharp cut-off; inactive = mostly below about 43%; note: 0% is about no effect
# Pf growth 48h: P. falciparum growth inhibition at 48 hours (one generation); P. falciparum luciferase growth in erythrocytes, 48 h; Potency, µM (doses to about 28.7 µM), for inactives: at the top dose activity change, negative = inhibition, most hits filed as inhibitors; 310,000 tested, 5.9% active; AID 504832; note: potency is the fitted concentration of half-maximal effect; % is set by controls: 0 for no effect and ±100 for the full control effect
#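 Erythrocytes infected with P. falciparum carrying an integrated firefly luciferase reporter (2% hematocrit, 0.1% parasitemia final) were exposed to compounds in RPMI 1640 with 0.5% Albumax at 37 C, 5% CO2. Growth inhibition was scored as reduced luminescence.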
# Pf growth 96h: inhibits malaria parasite growth, 96 h; P. falciparum luciferase reporter growth, 96 h; Potency, µM (series often up to 28.7 µM), without a hit: top-dose activity change, negative = inhibition, hits mostly inhibitors; 320,000 tested, 6.9% active; AID 504834; note: potency is the fitted concentration of half-maximal effect; % is set by controls: 0 for no effect and ±100 for the full control effect
#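 Infected RBCs, 2% Hct / 0.05% parasitemia final; luciferase-reporter P. falciparum; cpd 96 h, 37 C, 5% CO2; luciferase detection reagent; luminescence.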
# * = called active by the depositor; u = inconclusive; x = not tested or not shown; + = active, no number; [ ] = remark or other dose. Unless noted, calls come from the whole dose curve; as a rule, active = well fitted curve in the direction sought with a large enough effect; inconclusive = small, poorly fitted or top-dose-only effect, or another doubt; inactive = no such curve, though single readings can be large; an effect the other way counts as inactive or inconclusive.
SMILES,Giardia FBPA inh,Cycloheximide cs,NS1 function inh,Shiga toxin inh,Pf growth 48h,Pf growth 96h
CC(C)CCN1CCc2nc(COc3ccccc3)c3c(c2C1)COC(C)C3 (stereo unspecified),-6.5%[12.9 µM],x,x,x,x,x
COc1ccc(/C=N/NC(=O)c2ccc(F)cc2)cc1CN1CCc2cc(OC)c(OC)cc2C1C (stereo unspecified),-1.9%,11.9,x,6.1,u,20.8%
COc1ccc(CNC(=O)C/C(C)=N/NC(=O)C23CC4CC(CC(C4)C2)C3)cc1,-6.6%,28.7*,-0.9%,52.5*,-9.8%,47.4%
O=C(Cn1ncn2c(cc3ccccc32)c1=O)NCCc1cccs1,x,-3.2,3.8%,16.2,14.6%,14.9%
CN1C(=O)[C@@H]2[C@@H]3C[C@@H]([C@H]4ON=C(c5ccc(Cl)cc5)[C@@H]34)[C@@H]2C1=O,3.6%,-2.7,6.8%,-10.7,5.1%,-16.3%
COc1ccc(/C(C)=N/Nc2nc3ccccc3n3cnnc23)cc1OC,u,19.1*,-1.9%,40.2*,u,u
Cc1ccc(C)c(-n2sc3ccc(F)cc3c2=O)c1,x,x,x,x,2.08µM*,1.47µM*
CNC(=O)CSc1nc2sccc2c(=O)n1-c1ccccc1,-9.8%,-6.0,14.3%,-9.5,-1.9%,8.0%
COc1cccc(NC(=O)CSc2nccn2-c2cccc(OC)c2)c1,5.8%,-1.9,-42.5%,25.7,3.4%,11.7µM*
CCOC(=O)C(CCc1ccccc1)NC(C)C(=O)N1Cc2ccccc2CC1C(=O)O (stereo unspecified),-0.1%,x,x,x,-4.2%,-7.1%
CCNC(=O)CCSc1nnc(-c2ccco2)o1,-6.9%,3.3,21.4%,12.9,26.6%,30.5%
O=C(Nc1ccc2c(c1)OCO2)c1cccs1,-19.6%,60.6*,-40.4%,197.4*,53.1%,7.0%
CN1CCN(c2ncc3nc(-c4ccc(Cl)cc4)c(=O)n(C)c3n2)CC1,-14.6%,x,x,x,x,x
COc1ccc2[nH]c3c(=O)n(CCCCC(=O)NCCC(C)C)c(=S)[nH]c3c2c1,3.9%,0.1,x,-9.9,u,5.22µM*
Cc1cc(C(=O)Nc2cc(Br)ccc2O)on1,-10.4%,3.7,-38.4%,5.7,5.22µM*,5.8%
COc1cc(/C=N/NC(=O)COc2cccc(F)c2)ccc1OS(=O)(=O)c1ccc(C)cc1,-4.4%,-3.5,u,6.1,u,8.28µM*
O=C1CCN(S(=O)(=O)c2cc(C(F)(F)F)ccc2Cl)CC1,x,x,x,x,-19.7%,-18.7%
O=C(COc1ccc(Cl)cc1Cl)NCc1ccco1,-1.0%,28.7*,-20.5%,125.5*,55.3%,u
C(=N\Nc1nc(-c2ccccn2)nc2ccccc12)/c1ccccc1,8.7%,7.0,2.9%,6.9,4.65µM*,2.08µM*
CCNc1nc(NC(N)=S)nc(NC(C)(C)C)n1,-12.1%,-1.7,4.9%,-18.9,-13.1%,17.4%
CCOc1ccc(N(C)S(=O)(=O)c2ccc(-c3cc(C)no3)s2)cc1,x,1.4,-6.0%,13.9,u,u
CCN(C(=O)c1cccs1)c1nnc(-c2ccncc2)s1,-0.8%,15.6*,-9.7%,+,-104.4%,5.3%[5.75 µM]
COc1ccc(C(=O)CN2C(=O)C(C)(C)Oc3ccc(C(=O)N4CCCCCC4)cc32)cc1,7.1%,-0.4,-1.1%,-6.0,x,9.28µM*
COc1cc(C(N)=O)cc(Br)c1OCc1ccccc1,-1.1%,-1.8,-42.3%,1.8,16.4%,-5.1%
Cc1ccccc1N(CC(=O)NCCSc1ccccn1)S(=O)(=O)c1ccccc1,0.4%,-2.2,-4.8%,-12.7,u,10.4µM*
SMILES,Giardia FBPA inh,Cycloheximide cs,NS1 function inh,Shiga toxin inh,Pf growth 48h,Pf growth 96h
O=Nc1c(-c2ccccc2)cc2ccccn12,-28.7%,48.2*,10.3%,130.0*,4.65µM*,9.28µM*
Cn1c(SCc2ccccc2Cl)nc2ccccc21,-13.4%,52.6*,-57.9%,76.5*,x,-2.1%
CCC(C(=O)O)N1C(=O)C2CCCCC2C1=O (stereo unspecified),3.2%,0.9,-4.0%,1.6,15.9%,5.5%
CCOC(=O)CN1C(=O)/C(=C/c2ccc(Cl)cc2)Oc2ccccc21,0.5%,-3.1,0.6%,-11.3,5.1%,u
CN(C)C(=S)Nc1ccc2c(c1)OCO2,u,-1.8,x,32.8,-21.4%[5.75 µM],9.4%
CSc1ccccc1OCc1cc(C(=O)N2CCC(c3ccncc3)CC2)no1,x,18.7*,-30.2%,10.8,-18.9%,2.6%
COc1ccc(C(=O)NCCCN2CCCC2=O)cc1,0.3%,9.1,4.0%,11.9,31.1%,x
CCOc1ccc(S(=O)(=O)NCCC(=O)NCCc2ccc(C(C)C)cc2)cc1,x,x,x,x,-14.0%,u
COc1ccc2c3c1OC1C(O)C=CC4C(C2)[N+](C)(C)CCC341 (stereo unspecified),-27.8%,-3.9,1.5%,1.4,2.2%[0.00184 µM],5.5%
CCC(=O)Nc1ccc(NC(=S)Nc2ccccc2)cc1,3.9%,-6.0,6.2%,-17.6,26.0%,11.7µM*
COCCOc1ccc(C(F)(F)F)cc1NC(=O)Cc1ccc(S(=O)(=O)N2CCOCC2)s1,x,x,x,x,11.7µM*,8.28µM*
COc1ccccc1Nc1nc(-c2sc(NC(=O)c3ccco3)nc2C)cs1,-4.3%,-1.5,6.3%,12.0,11.7µM*,9.28µM*
O=S(=O)(c1ccccc1)N1CCC2(CCCN(Cc3nccs3)C2)CC1,-0.4%,x,x,x,x,x
O=[N+]([O-])c1ccc(C2CCCC/C2=N/OCc2ccccc2F)c([N+](=O)[O-])c1 (stereo unspecified),-9.5%,1.1,5.7%,-0.8,u,u
c1ccc(COc2ccc(OCCCn3cncn3)cc2)cc1,1.8%,34.8*,-64.7%,60.9*,349.1%,2.4%
CN1CCN(C(=O)c2ccc(COc3ccc(C(C)(C)C)cc3)o2)CC1,-1.2%,49.4*,-0.7%,65.5*,1.6%,-2.0%
COc1cc(OC)c2c(C)cc(=O)oc2c1C(CCN1CCCC(C)C1)c1ccc(N(C)C)cc1 (stereo unspecified),-26.9%,-4.8,x,4.6,x,x
Cc1ccc(NC2CCCN(C(=O)c3cn(C)c4ccccc34)C2)cc1C (stereo unspecified),x,10.7,6.5%,-24.1,-20.0%,0.8%
CCC(C)(C)NC(=O)C1CCCN(S(=O)(=O)c2ccc3c(c2)CC(C)N3C(=O)C2CC2)C1 (stereo unspecified),3.5%,11.8,-11.6%,-3.5,u,-9.3%
C/C(=N\NC(=O)c1cc(-c2cccnc2)nc2ccccc12)c1ccc(O)cc1O,-12.7%,8.9,u,13.1,9.28µM*,u
Cc1cc(OCC(=O)Nc2cnn(CCCC(=O)O)c2)ccc1Cl,-8.1%,0.5,-1.0%,-8.5,6.8%,32.0%
CC1Sc2ccc(S(=O)(=O)CCC(=O)NC3CCCCC3C)cc2NC1=O (stereo unspecified),x,-1.4,7.9%,-3.0,10.8%,0.3%
COCc1nc2oc3ccc(C)cc3c(=O)c2cc1C(=O)OC,2.0%,23.1*,5.3%,42.4,108.3%,130.3%
N/C(=N\OC(=O)c1cccc(Br)c1)c1ccccn1,x,65.8*,-62.1%,35.9*,-83.1%,-25.2%
COc1ccc(OC)c(NC(=O)c2csc(Cl)c2OC)c1,6.4%,21.4*,-46.6%,13.8,26.7%,21.3%
Cc1ccc(N2C=Nc3ccc(C)c4nc(C)cc2c34)cc1,3.4%,3.7,4.1%,7.8,9.28µM*,63.6%
O=C(Cc1ccc(S(=O)(=O)N2CCOCC2)s1)N1CCN(c2cccc(C(F)(F)F)c2)CC1,x,-1.2,7.7%,-6.5,u,10.4µM*
